# From PubChem BioAssay (Tox21)
# Where “and” joins values, the source holds several entries; their conditions need not be identical. Equal values may be shown once. Results filed as inconclusive are left out. Entries that show only a call come without a potency. Some structures have more than one record in an assay (separate samples or runs), and their calls can disagree. Calls of active or inactive are those of the source. The call rests on the fitted dose curve.
# Assay: qHTS assay to identify small molecule agonists of the hypoxia (HIF-1) signaling pathway - cell viability counter screen (AID 1224844); further: nearly all actives have a fitted effect of over 50% in size
# Settings: HRE-bla ME-180 viability, CellTiter-Glo luminescence, 17 h; series mostly up to 76.8 µM
# Method in brief: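 Same wells as the HIF-1 reporter screen; ME-180 cells carrying HRE-bla, 17 hr treatment at 37C; CellTiter-Glo luminescence read after 30 min at room temperature.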
# Potency means the concentration at half of the fitted maximal effect.
row,Structure (SMILES),Potency
1,Nc1ccc(O)cc1,50.9 µM (active) and inactive
2,CCc1cc(C(C)(C)C)c(O)c(C(C)(C)C)c1,inactive
3,CCN(CC)C(=S)SSC(=S)N(CC)CC,355 nM (active) and inactive
4,Oc1ccc(Cl)cc1Cc1cc(Cl)ccc1O,54.9 µM (active) and inactive
5,O=C1OC2(c3ccc(O)cc3Oc3cc(O)ccc32)c2ccccc21,inactive
6,CC(C)(C)c1ccc(O)c(C(C)(C)C)c1,43.5 µM (active)
7,CC[C@H]1CN2CCc3cc(OC)c(OC)cc3[C@@H]2C[C@@H]1C[C@H]1NCCc2cc(OC)c(OC)cc21,inactive
8,COc1nc(C)nc(Cl)c1NC1=NCCN1,inactive
9,O=C(O)c1cn(-c2ccc(F)cc2)c2cc(N3CCNCC3)c(F)cc2c1=O,inactive
10,CC(N)=O,inactive
11,COc1ccc(CCN2CCC(Nc3nc4ccccc4n3Cc3ccc(F)cc3)CC2)cc1,12.6 µM (active)
12,CC(COc1ccccc1)N(CCCl)Cc1ccccc1 (configuration not stated),49.5 µM (active) and inactive
13,Nc1nc2ccccc2[nH]1,inactive
14,CCN(CC)CCOc1ccc(/C(=C(\Cl)c2ccccc2)c2ccccc2)cc1,39.7 µM (active)
15,Oc1c(Cl)cc(Cl)cc1Sc1cc(Cl)cc(Cl)c1O,19.5 µM (active) and 24.5 µM (active) and inactive
16,Cc1cc(C2(c3cc(C)c(O)cc3C)OS(=O)(=O)c3ccccc32)c(C)cc1O,inactive
17,O=C(O[C@@H]1Cc2c(O)cc(O)cc2O[C@@H]1c1cc(O)c(O)c(O)c1)c1cc(O)c(O)c(O)c1,inactive
